A number with no mark means an inactive call. Inconclusive results are not listed. A call without a number means that no potency is given here. The source made the active and inactive calls. Unless noted, the call rests on the fitted dose curve; in most records, active means well fitted curve in the direction sought with a large enough effect; inconclusive means small, poorly fitted or top-dose-only effect, or another doubt; inactive means no such curve, though single readings can be large; an effect the other way counts as inactive or inconclusive.
Tests used:
[1] = Cell Viability - Hek293 (AID 427;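 active means compounds whose dose-response curve shows a full or clear partial loss of cell viability, called from curve shape rather than a numeric limit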;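 further: potency means the concentration at half of the fitted maximal effect; cells exposed to compound for 40 hours at 37 °C before reading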); details: qHTS
Summary of the method: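 Luminescent ATP read-out (CellTiter-Glo, 20 min RT) after 40 hr compound exposure at 37 °C in complete medium. Signal normalized to DMSO (basal) and 100 uM tamoxifen (100% inhibition); concentration-response fitted with the standard Hill equation to give AC50.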

[2] = Cellular Toxicity (caspase-3) Hek293 (AID 664); details: HEK293 caspase-3 activation, DMSO = 0%, 100 µM tamoxifen = 100%; at 92.2 µM (top of the series);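 further: cells exposed to compound for 16 h at 37 °C before readout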
Summary of the method: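 qHTS, HEK293 (human embryonic kidney), 16 h cpd exposure in complete medium. Caspase-3/7 activation = luminescence increase; normalized to DMSO/100 uM tamoxifen; Hill-fit AC50.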

[3] = molecular target: Cytochrome P450 3A4 (Homo sapiens) (UniProt P08684); experiment: qHTS Assay for Inhibitors and Substrates of Cytochrome P450 3A4 (AID 884); details: recombinant CYP3A4, Luciferin-PPXE luminescence; series mostly up to 57.1 µM; further: nearly all actives have a fitted effect of over 50% in size; further: potency means the concentration at half of the fitted maximal effect
Summary of the method: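 Luminescent readout of luciferin produced by CYP3A4 (20 nM) dealkylation of Luciferin-PPXE, 25 uM (its KM). NADPH-driven reaction ran 60 min at RT after 10 min compound preincubation; data scaled to 57 uM ketoconazole as 100% inhibition.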

[4] = molecular target: Estrogen receptor (Homo sapiens) (UniProt P03372); experiment: qHTS assay for small molecule antagonists of estrogen receptor alpha signaling (AID 588513; active means well fitted curve in the direction sought with a large enough effect in the signal ratio, with a control signal flat, not every such curve was filed as active; the % refers to the signal ratio); details: ER-alpha-UAS-bla HEK293, beta-lactamase ratio, antagonist mode; series mostly up to 76.9 µM
Summary of the method: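 ER-alpha-UAS-bla GripTite HEK 293 cells in 2% charcoal/dextran-treated FBS medium; compounds titrated (1:2, duplicate), then stimulated with 0.5 nM 17-beta-estradiol for 18 h at 37C. CCF4 beta-lactamase fluorescence; Hill-fit IC50 and efficacy.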

[5] = molecular target: Peroxisome proliferator-activated receptor gamma (Homo sapiens) (UniProt P37231); experiment: qHTS assay for small molecule agonists of peroxisome proliferator-activated receptor gamma signaling (AID 588536; active means well fitted curve in the direction sought with a large enough effect in the signal ratio, with a control signal flat, not every such curve was filed as active; the % refers to the signal ratio); details: HEK293 PPARg-UAS-bla, beta-lactamase ratio, 16 h, percent of rosiglitazone response, DMSO as zero; series mostly up to 76.7 µM
Summary of the method: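 Compound treatment: 16 h, 37 C, HEK293 GeneBLAzer cells. Detection: CCF4, 2 h RT. Values: Hill-fit EC50, efficacy as % of 2 uM rosiglitazone.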

[6] = molecular target: Vitamin D3 receptor (Homo sapiens) (UniProt P11473); experiment: qHTS assay for small molecule agonists of vitamin D receptor signaling (AID 588543; calls by dose curve); details: HEK293T VDR-UAS-bla, beta-lactamase ratio, 16 h; series mostly up to 76.8 µM
Summary of the method: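 VDR-UAS-bla HEK293T cells, 2000/well, 2% charcoal-stripped FBS; compound titration 16 h at 37 C; CCF4 beta-lactamase ratio read. Normalized to 50 nM 1-alpha,25-dihydroxyvitamin D3 (100%) and DMSO; Hill fit gives EC50, efficacy.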

[7] = molecular target: Voltage-gated inwardly rectifying potassium channel KCNH2 (Homo sapiens) (UniProt Q12809); experiment: qHTS Assay for Small Molecule Inhibitors of the Human hERG Channel Activity (AID 588834); details: U2OS BacMam hERG, FluxOR thallium flux fluorescence; series mostly up to 92.2 µM;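 further: top concentration of the series differs between compounds; lower thallium flux fluorescence means stronger hERG block; nearly all actives have a fitted effect of over 50% in size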
Summary of the method: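 Thallium serves as surrogate for K+ influx through BacMam-delivered hERG in U2OS cells. Compounds are added for about 10 minutes after dye loading; stimulation buffer then starts flux, monitored kinetically on FDSS.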

[8] = qHTS assay for small molecule agonists of the antioxidant response element (ARE) signaling pathway (AID 651741; active means well fitted activation curve with a large enough effect in the signal ratio; the % refers to the signal ratio; further: potency means the concentration at half of the fitted maximal effect); details: HepG2 ARE-bla reporter, beta-lactamase FRET ratio, 16 h; series mostly up to 96 µM
Summary of the method: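 Stably integrated ARE-beta-lactamase reporter HepG2 cells; 16 h compound incubation, 37 C; LiveBLAzer FRET substrate 2 h at room temperature; fluorescence intensity.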

[9] = qHTS assay for small molecule activators of the p53 signaling pathway (AID 651743; active means well fitted activation curve with a large enough effect in the signal ratio, not every such curve was filed as active; the % refers to the signal ratio); details: HCT-116 p53RE-bla, beta-lactamase FRET ratio, 16 h; activation: stronger effect = higher value
Summary of the method: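 Following 16 hours of compound exposure at 37 C, HCT-116 cells bearing the p53RE-bla reporter were loaded with LiveBLAzer B/G FRET substrate for 2 hours at room temperature and fluorescence intensity was recorded.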

[10] = qHTS assay for small molecule antagonists of the retinoid-related orphan receptor gamma (ROR-gamma) signaling pathway - cell viability counter screen (AID 720652; active means well fitted curve in the direction sought with a large enough effect in the repeat runs; an effect the other way counts as inactive or inconclusive;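 further: CHO reporter cells with doxycycline-induced ROR-gamma expression; compound exposure lasted 16 hr before ATP read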); details: RORgamma reporter cell line viability counter screen; series mostly up to 92.2 µM
Summary of the method: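 Steps: seed CHO cells bearing TET-inducible ROR and ROR response element-luciferase; rest 5 hr at 37 C; add compound, then doxycycline; incubate 16 hr; add CellTiter-Glo and read luminescence as ATP-based viability.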

[11] = Cellular Toxicity (caspase-3) BJ (AID 658); details: BJ fibroblasts, luminescence; Potency: caspase-3 activation; series mostly up to 91.7 µM
Summary of the method: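 qHTS, BJ fibroblasts, 1000 cells/well; 5 hr preincubation, 16 hr compound, 37 °C; Caspase-Glo 3/7 reagent, 1 hr RT; luminescence. DMSO = 0%, 10 uM staurosporine = 100%. Hill-equation AC50.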

[12] = Cell Viability - LYMP2-003 (AID 965); details: LYMP2-003 lymphoblastoid cell viability; series mostly up to 92.2 µM;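 further: cells exposed to compounds for 24 h before reading; nearly all actives have a fitted effect of over 50% in size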; further: potency means the concentration at half of the fitted maximal effect
Summary of the method: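 Human lymphoblastoid LYMP2-003 cells, 2500/well, exposed to compounds for 24 h at 37 C in complete medium. Viability read as intracellular ATP by CellTiter-Glo luminescence; AC50 from Hill-equation fits of qHTS concentration-response data.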

[13] = molecular target: Nuclear receptor ROR-gamma (Homo sapiens) (UniProt P51449); experiment: qHTS assay for small molecule antagonists of the retinoid-related orphan receptor gamma (ROR-gamma) signaling pathway (AID 651802); details: ROR-gamma antagonist cell reporter assay; series mostly up to 92.2 µM; further: nearly all actives have a fitted effect of over 60% in size; further: potency means the concentration at half of the fitted maximal effect
Summary of the method: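 Steps: cells dispensed; compound or DMSO transferred by pin tool; doxycycline added to induce the ROR response element-driven luciferase; plates held 16hr at 37C; ONE-Glo added and luminescence measured.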

[14] = qHTS assay for small molecule activators of the human pregnane X receptor (PXR) signaling pathway (AID 720659; call rule not given here); details: DPX-2 HepG2 CYP3A4-luciferase, 24 h; series mostly up to 92.3 µM
[15] = Cell Viability - LYMP1-002 - Assay at 16 hr (AID 948); details: LYMP1-002 lymphoblastoid cell viability; series mostly up to 92.2 µM
Summary of the method: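 LYMP1-002 human lymphoblastoid cells, 2500/well, were treated with compounds for 16 hr at 37 C in complete medium. Viability was read as intracellular ATP by CellTiter-Glo luminescence, and AC50 was derived from a Hill fit to concentration-response data.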

[16] = qHTS assay for small molecule activators of the nuclear factor-kappa B (NF-kB) signaling pathway (AID 651749; active means well fitted activation curve with a large enough effect in the signal ratio; the % refers to the signal ratio); details: NF-kB-bla ME-180 cells, beta-lactamase FRET ratio, 16 h; stronger effect = higher value
Summary of the method: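 In this qHTS format, compounds acting as activators increase NF-kB-driven beta-lactamase in ME-180 cells, measured as disrupted FRET after 16 hr exposure at 37C and 5% CO2.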

[17] = molecular target: Tumor necrosis factor (Homo sapiens) (UniProt P01375); experiment: qHTS assay to identify small molecules that stimulate Tumor Necrosis Factor-alpha (TNF-alpha) secretion (AID 651757; active means well fitted curve in the direction sought with a large enough effect in the signal ratio; the % refers to the signal ratio); details: Human cells, HTRF 665/615 ratio; series mostly up to 92.2 µM
Summary of the method: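 Human monocytic THP-1 cells are plated, treated with compound and held at 37 C for 17 hrs. Labeled anti-TNF-alpha antibody mixture is then added; after 3 hr at room temperature, TR-FRET signal reports secreted TNF-alpha.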

[18] = Cell Viability - LYMP1-002 - Assay at 24 hr (AID 993); details: LYMP1-002 lymphoblastoid cells viability; series mostly up to 92.2 µM
Summary of the method: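 Acute toxicity is measured as concentration-dependent loss of cellular ATP in a human lymphoblastoid line (Coriell LYMP1-002) after 24 h treatment in complete medium. ATP is quantified by luciferase luminescence and AC50 derived by Hill modelling.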

[19] = Cellular Toxicity (caspase-3) Jurkat (AID 655); details: Jurkat caspase-3 activation, luminescence; caspase-3 activation: at 92.2 µM (top of the series), DMSO = 0%, tamoxifen = 100%;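 further: cells exposed to compound for 16 h at 37 °C before reading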
Summary of the method: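 Jurkat cells (5000/well) in complete medium exposed 16 h at 37 C; caspase-3/7 activity read by Caspase-Glo luminescence after 20 min at room temperature. Normalized to DMSO and 100 uM tamoxifen; AC50 from Hill fits.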

[20] = Cell Viability - Jurkat (AID 426;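 active means dose-dependent loss of cell ATP signal giving a full or clear fitted curve, ranked by lower potency value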;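 further: potency means the concentration at half of the fitted maximal effect; cells exposed to compound for 40 hours at 37 °C before ATP read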); details: qHTS
Summary of the method: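 Cells of the human T-cell leukemia line Jurkat (E6-1) are seeded at 5000 per well, treated with compound across a concentration range for 40 hours at 37 °C, then lysed with CellTiter-Glo; luminescence reports ATP.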

Chain of Nuclear receptor ROR-gamma (Homo sapiens) (P51449 whole entry, looked up): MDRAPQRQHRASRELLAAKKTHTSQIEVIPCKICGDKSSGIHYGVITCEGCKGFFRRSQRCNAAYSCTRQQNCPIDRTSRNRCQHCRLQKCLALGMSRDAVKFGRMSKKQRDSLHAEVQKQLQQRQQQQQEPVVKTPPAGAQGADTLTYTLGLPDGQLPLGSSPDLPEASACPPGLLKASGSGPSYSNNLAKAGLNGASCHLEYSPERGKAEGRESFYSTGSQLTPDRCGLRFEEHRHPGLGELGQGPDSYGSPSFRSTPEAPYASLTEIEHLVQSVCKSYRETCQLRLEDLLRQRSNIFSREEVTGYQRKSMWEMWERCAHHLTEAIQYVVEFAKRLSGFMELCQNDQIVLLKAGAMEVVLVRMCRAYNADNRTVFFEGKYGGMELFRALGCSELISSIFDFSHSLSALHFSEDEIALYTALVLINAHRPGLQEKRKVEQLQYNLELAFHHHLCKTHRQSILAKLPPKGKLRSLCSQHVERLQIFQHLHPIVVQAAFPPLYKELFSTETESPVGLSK
Chain of Vitamin D3 receptor (Homo sapiens) (P11473 whole entry, looked up): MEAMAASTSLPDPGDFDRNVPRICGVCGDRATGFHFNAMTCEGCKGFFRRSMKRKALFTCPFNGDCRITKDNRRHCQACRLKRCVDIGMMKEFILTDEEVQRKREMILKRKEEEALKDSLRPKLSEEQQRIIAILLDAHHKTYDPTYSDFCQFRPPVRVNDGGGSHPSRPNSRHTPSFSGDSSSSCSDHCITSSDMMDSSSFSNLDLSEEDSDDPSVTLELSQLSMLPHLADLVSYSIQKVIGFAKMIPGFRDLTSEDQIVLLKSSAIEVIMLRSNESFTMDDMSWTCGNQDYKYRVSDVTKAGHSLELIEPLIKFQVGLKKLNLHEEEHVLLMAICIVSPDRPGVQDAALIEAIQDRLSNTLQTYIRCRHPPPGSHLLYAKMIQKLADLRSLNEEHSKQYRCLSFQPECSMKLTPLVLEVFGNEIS
Chain of Estrogen receptor (Homo sapiens) (P03372 whole entry, looked up): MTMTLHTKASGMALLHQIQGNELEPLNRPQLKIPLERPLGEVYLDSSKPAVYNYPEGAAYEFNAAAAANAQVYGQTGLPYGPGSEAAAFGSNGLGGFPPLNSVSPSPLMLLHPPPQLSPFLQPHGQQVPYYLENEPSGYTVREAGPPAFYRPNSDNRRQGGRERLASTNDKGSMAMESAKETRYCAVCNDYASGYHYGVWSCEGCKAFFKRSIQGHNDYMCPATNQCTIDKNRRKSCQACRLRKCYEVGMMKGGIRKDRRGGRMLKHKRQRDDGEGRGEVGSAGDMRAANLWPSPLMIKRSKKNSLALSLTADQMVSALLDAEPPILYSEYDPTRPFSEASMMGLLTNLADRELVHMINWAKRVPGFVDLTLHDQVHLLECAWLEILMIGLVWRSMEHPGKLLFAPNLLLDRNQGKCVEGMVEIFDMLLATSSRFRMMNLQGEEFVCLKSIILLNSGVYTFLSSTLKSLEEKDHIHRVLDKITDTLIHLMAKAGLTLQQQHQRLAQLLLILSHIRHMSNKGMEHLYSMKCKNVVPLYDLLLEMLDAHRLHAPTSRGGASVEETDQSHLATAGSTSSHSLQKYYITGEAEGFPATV
Chain of Voltage-gated inwardly rectifying potassium channel KCNH2 (Homo sapiens) (Q12809 whole entry, looked up): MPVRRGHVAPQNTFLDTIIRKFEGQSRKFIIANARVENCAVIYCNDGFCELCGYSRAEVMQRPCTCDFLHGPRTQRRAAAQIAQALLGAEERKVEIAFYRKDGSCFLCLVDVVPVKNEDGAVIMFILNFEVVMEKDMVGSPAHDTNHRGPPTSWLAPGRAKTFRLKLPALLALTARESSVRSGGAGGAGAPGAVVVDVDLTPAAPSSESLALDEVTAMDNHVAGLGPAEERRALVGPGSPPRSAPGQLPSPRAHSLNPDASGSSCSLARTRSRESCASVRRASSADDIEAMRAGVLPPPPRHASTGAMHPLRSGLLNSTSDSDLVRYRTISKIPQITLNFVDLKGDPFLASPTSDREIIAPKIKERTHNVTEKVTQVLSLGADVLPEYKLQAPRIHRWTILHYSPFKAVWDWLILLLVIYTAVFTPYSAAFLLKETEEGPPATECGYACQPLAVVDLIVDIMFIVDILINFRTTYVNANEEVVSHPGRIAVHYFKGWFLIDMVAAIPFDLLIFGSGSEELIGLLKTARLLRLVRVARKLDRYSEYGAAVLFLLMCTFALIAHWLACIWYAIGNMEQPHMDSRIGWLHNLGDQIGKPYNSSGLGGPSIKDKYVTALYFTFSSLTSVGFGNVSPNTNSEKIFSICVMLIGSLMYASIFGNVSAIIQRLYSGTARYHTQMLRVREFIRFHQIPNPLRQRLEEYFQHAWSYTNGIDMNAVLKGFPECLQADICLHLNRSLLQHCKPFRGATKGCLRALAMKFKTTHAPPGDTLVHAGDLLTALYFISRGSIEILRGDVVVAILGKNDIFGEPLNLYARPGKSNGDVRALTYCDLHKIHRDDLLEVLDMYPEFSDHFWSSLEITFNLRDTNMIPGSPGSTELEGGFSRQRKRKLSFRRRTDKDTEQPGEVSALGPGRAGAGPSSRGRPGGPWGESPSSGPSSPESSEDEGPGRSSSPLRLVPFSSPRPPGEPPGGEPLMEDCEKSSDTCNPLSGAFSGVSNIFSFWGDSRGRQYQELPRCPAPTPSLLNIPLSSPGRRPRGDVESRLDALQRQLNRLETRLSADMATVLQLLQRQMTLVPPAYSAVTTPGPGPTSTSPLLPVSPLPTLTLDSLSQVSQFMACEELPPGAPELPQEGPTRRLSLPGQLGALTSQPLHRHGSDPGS
Chain of Cytochrome P450 3A4 (Homo sapiens) (P08684 whole entry, looked up): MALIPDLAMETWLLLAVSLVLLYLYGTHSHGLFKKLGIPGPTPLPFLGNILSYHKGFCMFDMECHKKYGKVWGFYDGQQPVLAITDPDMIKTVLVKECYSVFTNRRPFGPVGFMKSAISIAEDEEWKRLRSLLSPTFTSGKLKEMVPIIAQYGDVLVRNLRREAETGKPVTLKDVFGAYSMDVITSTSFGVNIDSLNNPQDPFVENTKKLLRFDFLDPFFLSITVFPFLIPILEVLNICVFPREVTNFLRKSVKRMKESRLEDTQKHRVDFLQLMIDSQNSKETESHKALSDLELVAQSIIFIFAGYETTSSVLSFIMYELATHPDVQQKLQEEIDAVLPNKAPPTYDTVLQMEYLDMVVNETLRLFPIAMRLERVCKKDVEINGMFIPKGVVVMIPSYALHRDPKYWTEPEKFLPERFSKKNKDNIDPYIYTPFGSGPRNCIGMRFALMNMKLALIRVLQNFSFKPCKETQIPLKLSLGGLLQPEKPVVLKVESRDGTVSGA
Chain of Peroxisome proliferator-activated receptor gamma (Homo sapiens) (P37231 whole entry, looked up): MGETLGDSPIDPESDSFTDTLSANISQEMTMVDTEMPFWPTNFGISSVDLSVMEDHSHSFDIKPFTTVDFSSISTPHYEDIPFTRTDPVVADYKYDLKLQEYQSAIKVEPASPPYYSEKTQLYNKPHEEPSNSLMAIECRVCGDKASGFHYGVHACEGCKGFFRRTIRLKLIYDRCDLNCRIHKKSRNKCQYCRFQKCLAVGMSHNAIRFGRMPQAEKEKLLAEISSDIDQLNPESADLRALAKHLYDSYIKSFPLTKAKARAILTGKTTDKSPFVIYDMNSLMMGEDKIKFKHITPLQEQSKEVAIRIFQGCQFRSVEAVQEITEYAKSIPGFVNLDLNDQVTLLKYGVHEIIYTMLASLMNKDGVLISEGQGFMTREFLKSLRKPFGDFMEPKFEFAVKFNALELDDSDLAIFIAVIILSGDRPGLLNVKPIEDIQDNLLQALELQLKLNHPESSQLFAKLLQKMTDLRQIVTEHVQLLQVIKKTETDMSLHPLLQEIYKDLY
Chain of Tumor necrosis factor (Homo sapiens) (P01375 whole entry, looked up): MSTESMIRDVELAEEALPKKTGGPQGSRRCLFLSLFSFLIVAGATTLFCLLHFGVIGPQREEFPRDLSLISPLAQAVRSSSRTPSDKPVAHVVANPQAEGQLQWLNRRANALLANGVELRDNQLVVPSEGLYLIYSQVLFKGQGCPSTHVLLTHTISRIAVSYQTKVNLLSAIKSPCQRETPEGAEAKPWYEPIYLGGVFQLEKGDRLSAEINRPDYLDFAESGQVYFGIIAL

Compound | Potency [1] | caspase-3 activation [2] | Potency [3] | outcome [4] | outcome [5] | Potency [6] | Potency [7] | Potency [8] | activation [9] | Potency [10] | Potency [11] | Potency [12] | Potency [13] | outcome [14] | Potency [15] | activation [16] | Potency [17] | Potency [18] | Potency [19] | Potency [20]
Nc1ccccc1O | > 92 µM | 4.27% | inactive | inactive | inactive | inactive | inactive | 13.3 µM (active) | 17.3% | inactive | – | – | – | – | – | – | – | – | – | –
Cc1cc(-c2ccc(N=Nc3cc(S(=O)(=O)O)c4ccccc4c3N)c(C)c2)ccc1N=Nc1cc(S(=O)(=O)O)c2ccccc2c1N | – | -4.55% | – | inactive | – | inactive | inactive | – | – | inactive | inactive | inactive | inactive | inactive | – | – | – | – | – | –
O=C=Nc1ccc(Cl)c(Cl)c1 | 38.9 µM (active) | – | inactive | inactive | – | inactive | inactive | 75 µM (active) | – | – | inactive | – | 33.5 µM (active) | inactive | inactive | 7.4% | inactive | – | – | –
O=C1OC(=O)c2ccccc21 | > 92 µM | – | – | inactive | inactive | inactive | inactive | inactive | -3.66% | inactive | inactive | inactive | – | inactive | – | 0.114% | inactive | inactive | – | –
CC(C)(C)C(=O)C1C(=O)c2ccccc2C1=O | – | -1.93% | inactive | inactive | – | inactive | inactive | – | 12% | – | inactive | – | – | – | inactive | 1.49% | – | – | inactive | –
O=C1c2ccccc2C(=O)C1(O)O | – | – | inactive | inactive | – | inactive | inactive | 66.8 µM (active) | – | – | inactive | 50.1 µM (active) | – | inactive | inactive | -0.508% | inactive | inactive | – | 34.4 µM (active)
CC/C=C/C/C=C/C/C=C/CCCCCCCC(=O)OCC | > 92 µM | 7.96% | 10 µM (active) | – | inactive | – | – | 59.6 µM (active) | – | – | inactive | 31.6 µM (active) | inactive | – | – | -1.38% | inactive | – | inactive | –
